Compounds with a hit are over-represented: about 0.92% of the library has one in this group of screens.
uPA generation – qHTS for Inhibitors of Cell Surface uPA Generation; Potency, µM (titrated, usually from 38.3 µM), for inactives: at the highest dose activity change, negative = inhibition, actives largely listed as inhibitors; cell surface uPA generation assay, qHTS; 330,000 compounds, 0.31% hits; active means well fitted inhibition curve with a large enough effect; inconclusive means small, poorly fitted or top-dose-only effect; inactive means no such curve, though single readings can be large or run the other way; tested in mouse RAW 264.7 cells; further: potency means the concentration at half of the fitted maximal effect; on the % scale 0 is the no-effect control and ±100 the full control effect; nearly all actives have a fitted effect of over 55% in size
miR-21 reporter – qHTS Assay for Modulators of miRNAs and/orActivators of miR-21. 340,000 tested, under 10 active. Potency, µM (highest dose often 38.3 µM), without a hit: top-dose activity change, positive = activation, actives largely listed as activators. HeLa miR-21 FLuc reporter, luciferase, 48 h;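 further: % of control where 0% means no effect; miR-21 action dims this reporter so a rising signal means less miR-21 action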
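HeLa cells stably expressing CMV-driven firefly luciferase with a downstream miR-21 binding sequence, endogenously expressing miR-21, were treated with titrations (up to about 40uM final) for 48 hours at 37 degree Celsius. Luciferase luminescence was read after lysis.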
Coupling enz – qHTS Assay for Inhibitors of Fructose-1,6-bisphosphate Aldolase from Giardia Lamblia: Coupling assay counterscreen. coupling enzyme system counterscreen, AmpLite Red fluorescence. activity change, negative = inhibition, % at 58.2 µM, hits read low. 290,000 compounds, 0.67% hits. AID 2472, 2010; in the data active means activity change below about -30%; further: on the % scale 0 is the no-effect control and ±100 the full control effect
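Compounds tested against the coupling enzymes alone at 57.5 uM final; readout was AmpLite Red fluorescence (525/598 nm) after 20 min at RT.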
GALK inhibitor – qHTS Assay for Inhibitors of Human Galactokinase (GALK); P51570; Purified GALK, Kinase-Glo residual ATP luminescence; Potency, µM (titrated, usually from 57.5 µM), for inactives: at the highest dose activity change, negative = inhibition, most hits filed as inhibitors; 270,000 compounds, 0.007% hits; AID 1868, 2009; further: potency means the concentration at half of the fitted maximal effect; on the % scale 0 is the no-effect control and ±100 the full control effect
Target sequence (P51570 whole entry, looked up): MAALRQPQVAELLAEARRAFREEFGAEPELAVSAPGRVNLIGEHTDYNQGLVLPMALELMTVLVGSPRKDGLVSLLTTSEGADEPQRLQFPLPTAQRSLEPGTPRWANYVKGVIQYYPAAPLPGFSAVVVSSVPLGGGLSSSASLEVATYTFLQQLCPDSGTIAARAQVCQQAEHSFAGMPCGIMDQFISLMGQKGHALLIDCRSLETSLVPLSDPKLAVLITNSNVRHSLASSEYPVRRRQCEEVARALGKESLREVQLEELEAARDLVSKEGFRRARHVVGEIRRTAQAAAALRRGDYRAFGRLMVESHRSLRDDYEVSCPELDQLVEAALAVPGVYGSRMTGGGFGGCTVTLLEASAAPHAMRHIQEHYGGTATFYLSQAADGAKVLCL
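The enzyme phosphorylates galactose (100 uM) using ATP (35 uM); inhibition is detected as higher residual ATP, quantified by bioluminescence after 1 h reaction at room temperature, pH 8.0.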
Giardia killer – Small Molecules that selectively kill Giardia lamblia: qHTS. Giardia lamblia trophozoite viability. activity change, % at 7.66 µM, hits read low. 340,000 compounds, 0.15% hits; in the data active means activity change below about -80%; inconclusive means between about -30% and that limit;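 further: parasites exposed to compound for two days anaerobically before the ATP read; on the % scale 0 is the no-effect control and ±100 the full control effect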
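ATP-content bioluminescence gauges trophozoite survival. Cells (100/well) receive compound and incubate anaerobically for 48 hrs at 37 deg C; detection reagent follows for 15-30 min at room temperature.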
B2AR arrestin – qHTS assay of beta-arrestin-biased ligands of beta2-adrenergic receptor; AID 492947, 2010; beta-arrestin recruitment to beta2AR, cell-based reporter; Potency, µM (doses to about 46.1 µM), for inactives: at the top dose activation, usual class: activators; Beta-2 adrenergic receptor (Homo sapiens), P07550; 330,000 compounds, 0.02% hits;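 further: potency means the concentration at half of the fitted maximal effect; 0% = DMSO controls and full agonism = EC100 isoproterenol or metaproterenol; nearly all actives have a fitted effect of over 65% in size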
Numbers without * were called inactive; u = inconclusive; x = not tested or not shown; ! = not active in a repeat. Unless noted, the call rests on the fitted dose curve; in most records, active means well fitted curve in the direction sought with a large enough effect; inconclusive means small, poorly fitted or top-dose-only effect, or another doubt; inactive means no such curve, though single readings can be large; an effect the other way counts as inactive or inconclusive.

SMILES | uPA generation | miR-21 reporter | Coupling enz | GALK inhibitor | Giardia killer | B2AR arrestin
COc1cc(/C=C2\CC/C(=C\c3cc(OC)c(O)c(OC)c3)C2=O)cc(OC)c1O | -9% | 27% | -34* | -2% | -6 | 0%
C(=N\Nc1nc2ccccc2[nH]1)/c1ccc2c(c1)OCCO2 | u | 20% | 2 | 5% | -14 | -1%
N=C(N)SCc1ccccn1 | -12% | 5% | -80* | 2% | 2 | 0%
CCOC(=O)C1=C(C)NC(=O)CC1c1cc2c(cc1[N+](=O)[O-])OCO2 (stereo unspecified) | 0% | 0% | -53* | -1% | 0 | 0%
CSCC[C@H](NC(=O)c1ccc(NC[C@@H](N)CS)cc1-c1ccccc1)C(=O)O | x | x | 0 | x | x | x
CNC(=O)c1cnc2sc(N3CCC(C)CC3)nn2c1=O | x | -41% | x | x | x | x
CCOC(=O)c1ccc(Nc2cc(C)nc(-c3ccccc3)n2)cc1 | 5µM* | 19% | -8 | 2% | -10 | 0%
COc1ccc(CNC(=O)CCn2nc(C)c3c(C)n(-c4ccccc4)nc3c2=O)cc1OC | x | -5% | x | x | x | x
CCN1CCN(c2ccc(NC(=O)c3cc4ccccc4cc3OC)cc2C)CC1 | 11µM* | x | x | x | 10 | -1%
Cc1ccc(NS(=O)(=O)c2ccc3c(c2)N(C)C(=O)CC(=O)N3C)cc1Cl | x | 14% | x | x | x | x
CCCCC1=CC2=CC(=O)C(C)(OC(=O)CC)C(=O)C2=CN1CC(C)C (stereo unspecified) | 1% | -1% | -13 | 7% | 16 | -1%
C(=N\Nc1ccc2ccccc2n1)/c1ccc2c(c1)OCCO2 | 2.2µM* | u | -7 | 3% | -28 | 0%
COc1ccc(-n2nc3cc(N)c(Br)cc3n2)cc1 | -6% | -56% | -2 | -5% | -11 | 0%
COc1ccc2[nH]c(-c3ccc(F)cc3F)cc(=O)c2c1 | x | x | 1 | x | x | x
CC1CCN(c2ccc(-c3cccc(NC(=O)C(F)(F)F)c3)nn2)CC1 | -5% | u | 0 | 3% | -84* | 0%
c1ccc2c(c1)nc(N1CCOCC1)c1c3ccccc3[nH]c21 | x | 24% | -45* | 0% | -17 | -2%
N#C/C(=C/c1ccc(N2CCCCCC2)o1)c1cccc(F)c1 | x | -1% | -48* | -4% | -13 | 5%
CCN1CCN(c2nnc(-n3cccc3C(=O)Nc3cccc(OC)c3)s2)CC1 | x | 1% | x | x | x | x
Oc1c(Cl)cc(CN2CCOCC2)c2cccnc12 | u | x | x | x | 5 | 3%
CC1=CC(C)(C)Nc2ccc(OC(=O)CN3C(=O)CCC3=O)cc21 | u | u | -32* | -2% | -18 | 0%
Cc1cc(N2CCCC2)ccc1/C=C1/C(=O)N(C)C(=S)N1C | 3% | -2% | 0 | 4% | 5 | 6%
CCOC(=O)c1c(S(=O)(=O)N2CCC(C(=O)NCc3cccc(C)c3)CC2)c(C)n(C)c1C | x | 0% | x | x | x | x
O=C(/C=C/c1ccc(O)c(O)c1)c1ccc(O[C@@H]2O[C@H](CO)[C@@H](O)[C@H](O)[C@H]2O)c(O)c1O | x | x | -11 | x | x | x
CC(C)NC(=O)CC1Nc2c3ccccc3nc(=S)n2C1=O (stereo unspecified) | 5% | -4% | -35* | -1% | 22 | 0%
Cc1cc(C)c2nc(NNC(=O)c3ccc(S(=O)(=O)N4CCCC(C)C4)cc3)sc2c1 (stereo unspecified) | 5.6µM* | 13% | -1 | x | 24 | 0%
SMILES | uPA generation | miR-21 reporter | Coupling enz | GALK inhibitor | Giardia killer | B2AR arrestin
CC(NC(=O)C12CC3CC(CC(C3)C1)C2)C(=O)NN=Cc1ccc([N+](=O)[O-])o1 (stereo unspecified) | -11% | x | x | x | -93* | -1%
CCCCNC(=O)c1cccc(S(=O)(=O)N2CC3(C)CC2CC(C)(C)C3)c1 (stereo unspecified) | 2.2µM* | x | x | x | 9 | 0%
Cc1nnc(NC(=O)c2ccc(S(=O)(=O)N(C)Cc3ccccc3)cc2)o1 | 0% | 14% | 4 | 2% | u | 0%
O=C(CN1C(=O)C2(SCC(=O)N2c2cccc(F)c2)c2ccccc21)NCCc1ccccc1 (stereo unspecified) | x | 1% | x | x | x | x
Cc1ccc(S(=O)(=O)Nc2cccc3ncccc23)s1 | -6% | u | -40* | 0% | -1 | 0%
COC(=O)c1ccccc1NC(=O)c1cnc(Nc2ccc(OC)cc2)c2ccccc12 | x | 7% | x | x | x | x
Cc1cc(C)nc(NC(=O)c2ccc([N+](=O)[O-])o2)n1 | -2% | 9% | -7 | 1% | u | -2%
COC(=O)CCCC1=CC2=C(c3ccccc3)C(=O)C(C)(OC(=O)C3CCCC3)C(=O)C2=CN1C1CCCCC1 (stereo unspecified) | 10% | 9% | -31*! | -2% | 20 | 0%
O=C(c1ccc2c(c1)N(Cc1ccccc1F)C(=O)c1ccccc1S2)N1CCOCC1 | 11% | 1% | -42* | -2% | 0 | -1%
Cn1c(-c2ccccc2)c(/C=N/NC(=O)c2ccc(O)cc2)c2ccccc21 | 3.5µM* | -40% | -3 | x | -7 | 0%
C/C(=N\N1C(=O)c2ccccc2NC1c1ccccc1)c1ccccc1O (stereo unspecified) | -5% | -59% | -2 | -1% | -8 | 0%
CCOC(=O)COc1cccc2c(=O)n(CC(=O)NCc3ccc(F)cc3)ccc12 | 0.056µM* | 20% | 3 | 2% | -4 | -1%
COc1cc(C(=O)OCc2cc(=O)n3nc(C(C)C)sc3n2)cc(OC)c1OC | x | -5% | x | x | x | x
COc1ccc(-c2nc3sc(CCNC(=O)c4ccccc4C)c(C)n3n2)cc1 | x | 0% | x | x | x | x
CCCOc1ccc(/C(O)=C2/C(=O)C(=O)N(CCCN3CCOCC3)C2c2ccncc2)cc1 (stereo unspecified) | x | -2% | -62* | 0% | x | -2%
COC(=O)c1c(N)n(-c2ccc(OC)c(OC)c2)c2nc3ccccc3nc12 | x | -6% | x | x | x | x
Cc1cccc(/C=N/Nc2ccc3ccccc3n2)c1 | 8.9µM* | 25% | 0 | 11% | u | 0%
COc1ccc2[nH]c(-c3cccc(F)c3)cc(=O)c2c1 | 0.35µM* | -24% | 3 | x | -9 | -1%
COc1ccc(N=Nc2ccc(O)c3ncccc23)cc1 | u | 0% | -3 | 1% | -8 | 0%
O=C(Nc1ccc(S(=O)(=O)NC2=NCCCCC2)cc1)c1cccs1 | 11% | x | x | x | -16 | 0%
COc1ccccc1NC(=O)COc1cccnc1[N+](=O)[O-] | -24% | x | x | x | u | -1%
O=C(Nc1ccc(Br)cc1F)c1cc(S(=O)(=O)NC2CCCC2)ccc1F | x | -6% | x | x | x | x
Cc1ccc(OCc2cc(C(=O)Nc3ccccc3)oc2C)cc1 | 2% | -34% | 0 | 3% | 24 | 0%
O=C1O[C@H](CN2CCOCC2)CN1/N=C\c1ccc([N+](=O)[O-])o1 | x | x | -1 | x | x | x
COc1ccc2c(c1)CC(C(=O)NCCN1CCN(c3cccc(C)c3C)CC1)CO2 (stereo unspecified) | x | 14% | x | x | x | x
COc1ccccc1NC(=O)C1=C(C)NC(=O)NC1c1ccccc1[N+](=O)[O-] (stereo unspecified) | -3% | -55% | -41* | 9% | 0 | 0%

Source: PubChem (National Center for Advancing Translational Sciences (NCATS))
